HCMV inh = qHTS Assay for inhibitors of the human cytomegalovirus (HCMV). HFF cells, HCMV-luciferase reporter, 72 h; active compounds read low. activity change, negative = inhibition, % at 57.5 µM. 4.5% of 410,000 active; in the data active means activity change below about -60%; inconclusive means no clear call, values can overlap the other calls; inactive means above about -39%; further: on the % scale 0 is the no-effect control and ±100 the full control effect
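HFF cells seeded 16 h at 37C, treated with compounds, infected with luciferase-reporter HCMV at MOI 1 PFU/cell; luciferase read at 72 h post infection, normalized to buffer-only and Salinomycin controls.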
FMDV inh = High Throughput Screening for Foot and Mouth Disease Virus Antivirals; FMDV antiviral cell-based qHTS; Potency, µM (series often up to 57.9 µM), for inactives: top-dose activity change, negative = inhibition, actives largely listed as inhibitors; 1.2% of 410,000 active; AID 1159524, 2015; calls by dose curve; tested in HEK293T cells; further: read-out not given here; potency means the concentration at half of the fitted maximal effect; on the % scale 0 is the no-effect control and ±100 the full control effect; nearly all actives have a fitted effect of over 45% in size
HCV inh = qHTS Assay for Inhibitors of Hepatitis C Virus (HCV); Huh7.5.1 HCVcc-Cre infection, luciferase reporter, 44 h; Potency, µM (highest dose often 41.8 µM), for inactives: at the top dose activity change, negative = inhibition, most hits filed as inhibitors; 3.4% of 340,000 active; AID 651820, 2012; active means well fitted inhibition curve with a large enough effect; inconclusive means small, poorly fitted or top-dose-only effect, or another doubt; inactive means no such curve, though single readings can be large or run the other way; further: potency means the concentration at half of the fitted maximal effect; on the % scale 0 is the no-effect control and ±100 the full control effect
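Seed cells (1,000/well) for 4 h; treat with compound and infect with HCVcc-Cre, moi about 0.5. Incubate 44 h, then detect luciferase activity.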
MARV entry inh = qHTS for inhibitors of binding or entry into cells for Marburg Virus. Potency, µM (top dose mostly 37.8 µM), for inactives: top-dose activity change, negative = inhibition, hits mostly inhibitors. 1.8% of 300,000 active. Marburg virus pseudotyped entry inhibition, cell reporter; calls by dose curve; tested in HEK293 cells; further: potency means the concentration at half of the fitted maximal effect; on the % scale 0 is the no-effect control and ±100 the full control effect
Lassa entry inh = qHTS for Inhibitors of binding or entry into cells for Lassa Virus; Lassa virus pseudotype entry inhibition, cell reporter; Potency, µM (titrated, usually from 37.9 µM), inactives show at the top dose activity change, negative = inhibition, hits mostly inhibitors; 1.2% of 300,000 active; calls by dose curve; tested in HEK293 cells; further: potency means the concentration at half of the fitted maximal effect; on the % scale 0 is the no-effect control and ±100 the full control effect; nearly all actives have a fitted effect of over 50% in size
SARS PLP yeast = qHTS of Yeast-based Assay for SARS-CoV PLP; S. cerevisiae expressing SARS-CoV PLpro, growth rescue; 0.19% of 330,000 active; Potency, µM (highest dose often 32.9 µM), inactives show top-dose activity, positive = growth rescue, usual class: activators; calls by dose curve; further: potency means the concentration at half of the fitted maximal effect; 0% is about no effect; nearly all actives have a fitted effect of over 55% in size
An asterisk follows results filed as active; [ ] = another dose, or the depositor's remark. An excerpt weighted towards active compounds, which were near 8% of everything screened.

Results for COc1ccccc1NC(=S)N1C2CCC1CC(NC(=O)NC13CC4CC(CC(C4)C1)C3)C2 (stereo not given) ?
HCMV inh: inconclusive; FMDV inh: -15%; HCV inh: -18%; MARV entry inh: 0%; Lassa entry inh: 5%; SARS PLP yeast: 4%

How did CCN(C=NC1=NN(c2cccc(C(F)(F)F)c2)CC1)CC do in these assays?
HCMV inh: -22; FMDV inh: 43%; HCV inh: 11µM*; MARV entry inh: inconclusive; Lassa entry inh: -2%; SARS PLP yeast: -19%

What do the screens show for `Cc1cccc(NC(=O)CSCC(=O)Nc2ccccc2N2CCCC2)c1`?
HCMV inh: -35; FMDV inh: 0%; HCV inh: -12%; MARV entry inh: inconclusive; Lassa entry inh: 17%; SARS PLP yeast: -2%

Results for O=C(Nc1cccnc1)c1ccccc1F ?
HCMV inh: -3; FMDV inh: 10%; HCV inh: 11%; MARV entry inh: 4%[46.1 µM]; Lassa entry inh: 4%; SARS PLP yeast: 7%

Results for Cc1ccc(Cn2ccc(NC(=O)c3nn(C)cc3Cl)n2)cc1 ?
HCMV inh: 3; FMDV inh: 29%; HCV inh: 11%; MARV entry inh: 6%[46.1 µM]; Lassa entry inh: 13%; SARS PLP yeast: -6%

What do the screens show for `CN(Cc1ccccc1)C(=O)c1[nH]c(C(F)(F)F)nc1-c1ccccc1`?
HCMV inh: 9; FMDV inh: 4%

What do the screens show for `CN(Cc1cccc2ncccc12)C(=O)c1cnn(-c2ncc3c(n2)-c2ccccc2CC3)c1C1CC1`?
FMDV inh: 28µM*

How did COC(=O)[C@H]1[C@H]2C[C@@H]3c4[nH]c5cc(OC)ccc5c4CCN3C[C@H]2C[C@@H](OC(=O)c2cc(OC)c(OC)c(OC)c2)[C@@H]1OC do in these assays?
HCMV inh: 23; FMDV inh: -17%; HCV inh: inconclusive; MARV entry inh: 10µM*; Lassa entry inh: 7.3µM*

How did COc1cccc(N(Cc2nnc3n2CCCCC3)C(=O)Nc2cccc(Cl)c2)c1 do in these assays?
HCMV inh: 9; FMDV inh: 5%; Lassa entry inh: 1%[46.1 µM]

What do the screens show for `CCOC(=O)c1ccc(NC(=O)CC2C(=O)N(c3ccc(F)cc3)C(=O)N2CCC(C)C)cc1` (stereo not given)?
HCMV inh: 13; FMDV inh: inconclusive; HCV inh: 3%; MARV entry inh: 26µM*; Lassa entry inh: inconclusive; SARS PLP yeast: -21%

How did C=CCc1cccc(/C=N/NC(=O)C(=O)Nc2ccc(C)cc2)c1O do in these assays?
HCMV inh: -10; FMDV inh: 15%; HCV inh: 11%; MARV entry inh: 2%[46.1 µM]; Lassa entry inh: 0%; SARS PLP yeast: 1%

How did CCC(=O)N(Cc1cc(=O)[nH]c2ccccc12)c1ccccc1 do in these assays?
HCMV inh: 5; FMDV inh: -1%; HCV inh: 9%; MARV entry inh: 9%; Lassa entry inh: 2%; SARS PLP yeast: 1%

Results for COc1ccc(C(=O)NCCn2cc(SCc3cccc(F)c3)c3ccccc32)cc1OC ?
HCMV inh: inconclusive; FMDV inh: 18µM*; MARV entry inh: inconclusive; Lassa entry inh: inconclusive

Results for CCC(C)NC(=O)Cn1ncc2c(C)n(Cc3ccc(F)cc3)c(C)c2c1=O (stereo not given) ?
HCMV inh: 20; FMDV inh: 4%; MARV entry inh: -3%[46.1 µM]; Lassa entry inh: -6%[46.1 µM]

Results for CC1=C(C(=O)OC2CCCCC2)C(c2cccc([N+](=O)[O-])c2)NC(=O)N1 (stereo not given) ?
HCMV inh: -2; FMDV inh: -12%; HCV inh: 11µM*; SARS PLP yeast: 0%

Results for O=C(Nc1ccccc1Cl)NC1(C(=O)NCCCN2CCOCC2)CCCCC1 ?
HCMV inh: -62*; FMDV inh: -9%; HCV inh: 15%; MARV entry inh: -15%[46.1 µM]; Lassa entry inh: -2%; SARS PLP yeast: -1%

What do the screens show for `CCCN1CCC(=O)N([C@H](CO)CC(C)C)CC1`?
HCMV inh: -61*; FMDV inh: -10%; HCV inh: 42%; SARS PLP yeast: -4%
